Among all 5,500 compounds or so, about 2,000 (36%) were called active. About 18% were inconclusive and are not listed. Cut-off read from the data, not from the text of the source: active = normalized growth mostly below about 0.91 (no sharp cut-off); inconclusive = no clear call, values can overlap the other calls; inactive = mostly above about 0.92. This is one part of the list.
Assay: chemical genetic growth profiling, strain panel (AID 1159580);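 note: tested at 20 µM; growth read once vehicle control cultures reached saturation at 30 °C; 1 = growth at the plate median or of vehicle wells; lower values mean less growth of the strain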
Details: growth OD

Measured: normalized growth

COC1=CC(C)[C@@H]2C[C@H]3OC(=O)C[C@H]4C(C)=C(OC)C(=O)C([C@@]34C)[C@@]2(C)C1=O (some centres undefined)
inactive: S. cerevisiae deletion strains, locus YKL009W, strain mrt4, stronger effect = lower value 1.01 | S. cerevisiae deletion strains, locus YKL068W, stronger effect = lower value 1 | S. cerevisiae deletion strains, locus YKL085W, strain MDH1 (second series), stronger effect = lower value 1 | S. cerevisiae deletion strains, locus YKL085W, strain MDH1, stronger effect = lower value 1 | S. cerevisiae deletion strains, locus YKL160W, strain elf1, stronger effect = lower value 1 | S. cerevisiae deletion strains, locus YKL190W, strain CNB1, stronger effect = lower value 1.01 | S. cerevisiae deletion strains, locus YKR001C, strain vps1, stronger effect = lower value 0.986 | S. cerevisiae deletion strains, locus YKR026C, strain gcn3, stronger effect = lower value 0.96 | S. cerevisiae deletion strains, locus YKR091W, strain srl3, stronger effect = lower value 0.967 | S. cerevisiae deletion strains, locus YLL001W, strain dnm1, stronger effect = lower value 0.969 | S. cerevisiae deletion strains, locus YLL026W, stronger effect = lower value 0.985 | S. cerevisiae deletion strains, locus YLL041C, strain sdh2, stronger effect = lower value 0.983 | S. cerevisiae deletion strains, locus YLR027C, strain aat2, stronger effect = lower value 0.992 | S. cerevisiae deletion strains, locus YLR039C, strain RIC1, stronger effect = lower value 1.06 | S. cerevisiae deletion strains, locus YLR058C, strain SHM2, stronger effect = lower value 1.02 | S. cerevisiae deletion strains, locus YLR102C, strain apc9, stronger effect = lower value 1.02 | S. cerevisiae deletion strains, locus YLR113W, strain HOG1, stronger effect = lower value 1.03 | S. cerevisiae deletion strains, locus YLR221C, strain rsa3, stronger effect = lower value 1.01 | S. cerevisiae deletion strains, locus YLR258W, strain gsy2, stronger effect = lower value 0.968 | S. cerevisiae deletion strains, locus YLR262C, strain YPT6 (second series), stronger effect = lower value 0.991 | S. cerevisiae deletion strains, locus YLR262C, strain YPT6, stronger effect = lower value 1.16 | S. cerevisiae deletion strains, locus YLR268W, strain sec22, stronger effect = lower value 1.04 | S. cerevisiae deletion strains, locus YLR320W, strain mms22, stronger effect = lower value 0.975 | S. cerevisiae deletion strains, locus YLR330W, strain CHS5, stronger effect = lower value 1.01 | S. cerevisiae deletion strains, locus YLR342W, strain FKS1 (second series), stronger effect = lower value 1.01 | S. cerevisiae deletion strains, locus YLR342W, strain FKS1, stronger effect = lower value 0.976 | S. cerevisiae deletion strains, locus YLR357W, strain rsc2, stronger effect = lower value 0.942 | S. cerevisiae deletion strains, locus YLR370C, strain arc18, stronger effect = lower value 0.978 | S. cerevisiae deletion strains, locus YLR371W, strain rom2, stronger effect = lower value 1.02 | S. cerevisiae deletion strains, locus YLR384C, strain iki3, stronger effect = lower value 0.967 | S. cerevisiae deletion strains, locus YLR418C, strain cdc73, stronger effect = lower value 1 | S. cerevisiae deletion strains, locus YML016C, strain PPZ1, stronger effect = lower value 1.01 | S. cerevisiae deletion strains, locus YML032C, strain rad52, stronger effect = lower value 1.01 | S. cerevisiae deletion strains, locus YML120C, strain ndi1, stronger effect = lower value 0.99 | S. cerevisiae deletion strains, locus YML124C, strain tub3, stronger effect = lower value 1.01 | S. cerevisiae deletion strains, locus YMR058W, strain fet3, stronger effect = lower value 0.976 | S. cerevisiae deletion strains, locus YMR078C, strain ctf18, stronger effect = lower value 1.03 | S. cerevisiae deletion strains, locus YMR125W, strain sto1, stronger effect = lower value 0.975 | S. cerevisiae deletion strains, locus YMR129W, stronger effect = lower value 0.987 | S. cerevisiae deletion strains, locus YMR205C, strain PFK2, stronger effect = lower value 0.946 | S. cerevisiae deletion strains, locus YMR223W, strain ubp8, stronger effect = lower value 1.01 | S. cerevisiae deletion strains, locus YMR231W, strain pep5, stronger effect = lower value 0.973 | S. cerevisiae deletion strains, locus YMR263W, strain SAP30, stronger effect = lower value 1.02 | S. cerevisiae deletion strains, locus YMR307W, strain GAS1, stronger effect = lower value 1.17 | S. cerevisiae deletion strains, locus YNL067W, strain RPL9B, stronger effect = lower value 1.03 | S. cerevisiae deletion strains, locus YNL071W, strain lat1, stronger effect = lower value 0.987 | S. cerevisiae deletion strains, locus YNL153C, strain GIM3, stronger effect = lower value 1.02 | S. cerevisiae deletion strains, locus YNL183C, strain NPR1, stronger effect = lower value 0.988 | S. cerevisiae deletion strains, locus YNL209W, strain ssb2, stronger effect = lower value 1 | S. cerevisiae deletion strains, locus YNL233W, strain BNI4, stronger effect = lower value 1.03 | S. cerevisiae deletion strains, locus YNL248C, strain rpa49, stronger effect = lower value 1.01 | S. cerevisiae deletion strains, locus YNL250W, strain rad50, stronger effect = lower value 1.03 | S. cerevisiae deletion strains, locus YNL271C, strain bni1, stronger effect = lower value 1.01 | S. cerevisiae deletion strains, locus YNL298W, strain CLA4, stronger effect = lower value 1.02 | S. cerevisiae deletion strains, locus YNL307C, strain MCK1, stronger effect = lower value 1.01 | S. cerevisiae deletion strains, locus YNL322C, strain KRE1 (second series), stronger effect = lower value 0.988 | S. cerevisiae deletion strains, locus YNL322C, strain KRE1, stronger effect = lower value 1 | S. cerevisiae deletion strains, locus YNR049C, strain mso1, stronger effect = lower value 0.973 | S. cerevisiae deletion strains, locus YNR052C, strain pop2, stronger effect = lower value 1.01 | S. cerevisiae deletion strains, locus YOL006C, strain TOP1, stronger effect = lower value 1.08 | S. cerevisiae deletion strains, locus YOL012C, strain htz1 2.07 | S. cerevisiae deletion strains, locus YOL147C, strain pex11, stronger effect = lower value 1 | S. cerevisiae deletion strains, locus YOR001W, strain rrp6, stronger effect = lower value 0.993 | S. cerevisiae deletion strains, locus YOR061W, strain CKA2, stronger effect = lower value 1.01 | S. cerevisiae deletion strains, locus YOR069W, strain VPS5, stronger effect = lower value 1.01 | S. cerevisiae deletion strains, locus YOR070C, strain gyp1, stronger effect = lower value 0.987 | S. cerevisiae deletion strains, locus YOR080W, strain dia2, stronger effect = lower value 0.977 | S. cerevisiae deletion strains, locus YOR083W, strain WHI5, stronger effect = lower value 1.01 | S. cerevisiae deletion strains, locus YOR106W, strain vam3, stronger effect = lower value 0.992 | S. cerevisiae deletion strains, locus YOR136W, strain idh2, stronger effect = lower value 1.01 | S. cerevisiae deletion strains, locus YOR144C, strain elg1, stronger effect = lower value 1.01 | S. cerevisiae deletion strains, locus YOR184W, strain ser1, stronger effect = lower value 1.02 | S. cerevisiae deletion strains, locus YOR231W, strain MKK1, stronger effect = lower value 1.04 | S. cerevisiae deletion strains, locus YOR265W, strain rbl2, stronger effect = lower value 0.982 | S. cerevisiae deletion strains, locus YOR270C, strain vph1, stronger effect = lower value 0.975 | S. cerevisiae deletion strains, locus YOR290C, strain snf2, stronger effect = lower value 0.903 | S. cerevisiae deletion strains, locus YOR316C, strain cot1, stronger effect = lower value 1.01 | S. cerevisiae deletion strains, locus YPL051W, strain arl3, stronger effect = lower value 1 | S. cerevisiae deletion strains, locus YPL078C, strain atp4, stronger effect = lower value 0.996 | S. cerevisiae deletion strains, locus YPL106C, strain sse1, stronger effect = lower value 0.978 | S. cerevisiae deletion strains, locus YPL240C, strain hsp82, stronger effect = lower value 0.987 | S. cerevisiae deletion strains, locus YPL241C, strain CIN2, stronger effect = lower value 1.01 | S. cerevisiae deletion strains, locus YPL256C, strain CLN2, stronger effect = lower value 1.01 | S. cerevisiae deletion strains, locus YPR119W, strain clb2, stronger effect = lower value 1.01 | S. cerevisiae deletion strains, locus YPR141C, strain kar3, stronger effect = lower value 1.01 | S. cerevisiae deletion strains, locus YPR163C, strain tif3, stronger effect = lower value 1.01 | S. cerevisiae deletion strains, locus YPR167C, strain met16, stronger effect = lower value 1 | S. cerevisiae deletion strains, strain wtn01, stronger effect = lower value 1.01 | S. cerevisiae strains, strain wild type, stronger effect = lower value 1.01

From PubChem BioAssay AID1159580 (chemical genetic matrix, 2015)
